# Results published in PubChem BioAssay (NCATS).
# Inconclusive results are not listed. Entries that show only a call come without a potency. Values without a mark were called inactive. Active and inactive are the calls of the source. Calls come from the whole dose curve; as a rule, active = well fitted inhibition curve with a large enough effect; inconclusive = small, poorly fitted or top-dose-only effect; inactive = flat fitted curve, though single readings scatter. *1 amine or outer side, *2 acyl side, *3 side chain or, on linkers, in order; H or OH if unused. Bridge positions count the residues as written; N and C are the ends. Where a SMILES comes first, the peptide text is derived from it. Square brackets hold non-standard residues; d marks the D form. Bridges are numbered along the chain shown (N, C = ends). Peptide text beside a SMILES is read from it. [ ]: non-standard residue; d: D form. The star is where a group is joined. X11 = NC1=N[C@@H](O)C[C@H]([C@H](N[*:1])C(=O)[*:2])N1; ΔAla(Z-3-ureido) = NC(=O)N/C=C(\N)C(=O)O; β3hOrn = NCCC[C@H](N)CC(=O)*; Orn = NCCC[CH](N)C(=O)O; Dap = NC[C@H](N)C(=O)O; Mpa = O=C(O)CCS
# Tests used:
# [1] = target: Glutathione peroxidase 1 (Homo sapiens) (UniProt P07203); assay: Primary qHTS Assay for Inhibitors of Recombinant Selenoprotein Glutathione Peroxidase 1 (GPX1) (AID 1845191); conditions: recombinant GPX1, GR-coupled NADPH fluorescence, 15 min; series mostly up to 48.8 µM
# Sequence of Glutathione peroxidase 1 (Homo sapiens) (P07203 whole entry, looked up): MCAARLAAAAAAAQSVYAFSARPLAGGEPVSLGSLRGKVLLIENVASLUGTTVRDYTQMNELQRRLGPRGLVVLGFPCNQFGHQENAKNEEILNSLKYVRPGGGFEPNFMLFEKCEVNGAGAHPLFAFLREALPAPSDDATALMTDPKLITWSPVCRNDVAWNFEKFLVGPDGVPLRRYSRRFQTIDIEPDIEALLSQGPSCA
# Summary of the method: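 GR-coupled readout: NADPH consumption tracked by fluorescence, ex 340/em 450 nm, at t=0 and after 15 min at RT. Final mix 10 nM GPX1, 1 mM GSH, 0.5 mM CHP, 0.5 mM NADPH, 100 nM GR, 0.01% BSA, following 30 min enzyme–compound preincubation.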
# [2] = target: Phospholipid hydroperoxide glutathione peroxidase GPX4 (Homo sapiens) (UniProt P36969); assay: Primary qHTS Assay for Inhibitors of Recombinant Selenoprotein Glutathione Peroxidase 4 (GPX4) (AID 1845192); conditions: recombinant GPX4, GR-coupled NADPH fluorescence, 15 min; series mostly up to 50 µM
# Sequence of Phospholipid hydroperoxide glutathione peroxidase GPX4 (Homo sapiens) (P36969 whole entry, looked up): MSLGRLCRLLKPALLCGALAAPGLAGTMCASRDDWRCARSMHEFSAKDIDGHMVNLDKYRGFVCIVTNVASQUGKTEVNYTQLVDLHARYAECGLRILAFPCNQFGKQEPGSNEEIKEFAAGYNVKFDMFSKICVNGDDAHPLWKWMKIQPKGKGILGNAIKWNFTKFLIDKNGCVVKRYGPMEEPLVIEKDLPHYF
# Summary of the method: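 Steps: GPX4 plus compound, 30 min RT; add GR/GSH/NADPH master mix; start with cumene hydroperoxide; read 340/450 nm fluorescence at 0 and 15 min. Finals were 200 nM GPX4, 1 mM GSH, 0.5 mM CHP, 0.5 mM NADPH, 100 nM GR.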
# Note: nearly all actives have a fitted effect of over 65% in size.
# Potency is the fitted concentration of half-maximal effect.
compound,measurement,setting,value
Cc1c(OCC(F)(F)F)ccnc1C[S@@](=O)c1nc2ccccc2[nH]1,Potency,[1],10.1 µM (active)
same,Potency,[2],10 µM (active)
CCC(=O)O[C@]1(C(=O)COC(C)=O)CC[C@H]2[C@@H]3C[C@H](C)C4=CC(=O)C=C[C@]4(C)[C@H]3[C@@H](O)C[C@@]21C,Potency,[1],inactive
CC(C)N(CCCCOCC(=O)O)c1cnc(-c2ccccc2)c(-c2ccccc2)n1,Potency,[1],inactive
Nc1nc(CC(=O)Nc2ccc(CCNC[C@H](O)c3ccccc3)cc2)cs1,Potency,[1],inactive
CCOc1ccc(CC2NC(=O)CCSSCC(C(=O)N3CCCC3C(=O)NC(CCCN)C(=O)NCC(N)=O)NC(=O)C(CC(N)=O)NC(=O)C(C(C)O)NC(=O)C(C(C)CC)NC2=O)cc1 (stereo not drawn) ([Mpa]Y(Et)ITNCP[Orn]G-NH2; disulfide 1-6; configuration not given here),Potency,[1],inactive
C1CCC[C@H]2CCCN3CC[C@H](CCCCCC[C@@H]4CCCN5CC[C@H](CC1)O[C@H]45)O[C@H]23,"activity, negative = inhibition",[1],1.08% [at 0.127 µM]
Cc1ccc2nc(NC(=O)CSc3nc4c(c(=O)n3C)SC(C)C4)sc2c1 (stereo not drawn),Potency,[1],inactive
Nc1ccccc1NC(=O)CCCCCCC(=O)Nc1ccccc1,Potency,[1],inactive
CCn1cc(-c2cccc(C(F)(F)F)c2)c2sc(C(N)=NC3CCS(=O)(=O)CC3)cc2c1=O,Potency,[1],20.2 µM (active)
CN1CCN(C(c2ccc(F)cc2)c2sc3nc(-c4ccco4)nn3c2O)CC1 (stereo not drawn),Potency,[1],inactive
O=C1NC(Nc2ccccc2)=N/C1=C\c1ccc2c(c1)OCO2,Potency,[1],inactive
Cc1c(C(=O)Nc2cccc(-c3nc4ccccc4s3)c2)oc2ccc(F)cc12,Potency,[1],inactive
CC(C)CCC[C@@H](C)[C@H]1CC[C@H]2[C@@H]3CC[C@H]4C[C@@H](O)CC[C@]4(C)[C@@H]3CC[C@]12C,Potency,[1],inactive
O=C(CCCCCCSc1ccc2ccccc2c1)NO,Potency,[1],inactive
CC1CCc2c(sc3nc(-c4cc5ccccc5oc4=O)nc(Cl)c23)C1 (stereo not drawn),Potency,[1],inactive
Nc1nc(NCc2ccccc2)c2[nH]cnc2n1,Potency,[1],inactive
C/C(=N\N=C(N)N)c1ccc(NC(=O)Nc2ccc(/C(C)=N/N=C(N)N)cc2)cc1,Potency,[1],inactive
O=C(O)c1ccc2nc(-c3cc(Cl)cc(Cl)c3)oc2c1,Potency,[1],inactive
Cn1cc(CN2CCN(C(c3ccccc3)c3ccccc3)CC2)cc1C#N,Potency,[1],inactive
Cc1cncc(CN2CCC(=C3c4ccc(Cl)cc4CCc4cccnc43)CC2)c1,Potency,[1],inactive
O=S1(=O)CCN(CN2CCS(=O)(=O)NC2)CN1,Potency,[1],inactive
CCCCCCCCCCCCCCCC(=O)OC1CCCn2c1nc(C)c(CCN1CCC(c3noc4cc(F)ccc34)CC1)c2=O (stereo not drawn),Potency,[1],inactive
same,Potency,[2],inactive
O=C(O)CSc1nnc(Br)n1-c1ccc(C2CC2)c2ccccc12,Potency,[1],inactive
same,Potency,[2],inactive
O=C(O[C@H]1C[N+]2(CCCOc3ccccc3)CCC1CC2)C(O)(c1cccs1)c1cccs1,Potency,[1],inactive
same,Potency,[2],inactive
CC(=O)OC1CCC2(C)C(=CCC3C2CCC2(C)C(c4cccnc4)=CCC32)C1 (stereo not drawn),Potency,[1],inactive
same,Potency,[2],inactive
CCCCC(CC)COC(=O)c1ccc(Nc2nc(Nc3ccc(C(=O)OCC(CC)CCCC)cc3)nc(Nc3ccc(C(=O)OCC(CC)CCCC)cc3)n2)cc1 (stereo not drawn),Potency,[1],inactive
same,Potency,[2],inactive
Cc1cc(C#N)cc(C)c1Oc1nc(Nc2ccc(C#N)cc2)nc(N)c1Br,Potency,[1],inactive
same,Potency,[2],inactive
CC(=O)c1cc2cccc(OCC(O)CNC(C)C)c2o1 (stereo not drawn),Potency,[1],inactive
same,Potency,[2],inactive
CCCCCCCCCCCCCCCC(=O)OC1C(SC)OC(C(NC(=O)C2CC(CCC)CN2C)C(C)Cl)C(O)C1O (stereo not drawn),Potency,[1],inactive
same,Potency,[2],inactive
C[C@H](CCC(=O)O)[C@H]1CC[C@H]2[C@@H]3CC[C@@H]4C[C@H](O)CC[C@]4(C)[C@@H]3C[C@H](O)[C@]12C,Potency,[1],inactive
same,Potency,[2],inactive
CCC(=O)NC[C@@H]1C[C@H]1c1cccc2c1CCO2,Potency,[1],inactive
same,Potency,[2],inactive
NCCC[C@H](N)CC(=O)N[C@H]1CNC(=O)[C@H]([C@H]2C[C@H](O)N=C(N)N2)NC(=O)/C(=C/NC(N)=O)NC(=O)[C@H](CO)NC(=O)[C@H](CO)NC1=O (β3hOrn-[Dap]SS[ΔAla(Z-3-ureido)][X11]; lactam 1-C),Potency,[1],inactive
same,Potency,[2],inactive
CC1(C)C[C@H]1C(=O)N/C(=C\CCCCSC[C@@H](N)C(=O)O)C(=O)O,Potency,[1],inactive
same,Potency,[2],inactive
CC[C@H]1OC(=O)C[C@@H](OC(C)=O)[C@H](C)[C@@H](O[C@@H]2O[C@H](C)[C@@H](O[C@H]3C[C@@](C)(O)[C@@H](OC(=O)CC(C)C)[C@H](C)O3)[C@H](N(C)C)[C@H]2O)[C@@H](CC=O)C[C@@H](C)C(=O)/C=C/C(C)=C/[C@@H]1CO[C@@H]1O[C@H](C)[C@@H](O)[C@@H](OC)[C@H]1OC,Potency,[1],inactive
same,Potency,[2],inactive
CN[C@@H]1[C@@H](O)[C@@H](O[C@@H]2[C@@H](O)[C@H](OC3O[C@H](CN)[C@@H](O)[C@H](O)[C@H]3O)[C@@H](N)C[C@H]2NC(=O)[C@@H](O)CN)OC[C@]1(C)O (stereo partly drawn),Potency,[1],inactive
same,Potency,[2],inactive
C[C@H]1C[C@H]2[C@H]3CCC4=CC(=O)C=C[C@]4(C)[C@@]3(F)[C@@H](O)C[C@]2(C)[C@@]1(OC(=O)c1ccccc1)C(=O)CO,Potency,[1],inactive
same,Potency,[2],inactive
CC(C)(C)NCC(O)COc1ccccc1C#N (stereo not drawn),Potency,[1],inactive
same,Potency,[2],inactive
CN[C@H]1C(=O)N[C@@H]2Cc3ccc(cc3)Oc3cc4cc(c3O[C@@H]3O[C@H](C(=O)O)[C@@H](O)[C@H](O)[C@H]3NC(=O)CCCCCCCCC(C)C)Oc3ccc(cc3Cl)[C@@H](O)[C@@H]3NC(=O)[C@H](NC(=O)[C@@H]4NC(=O)[C@@H](NC2=O)c2cc(cc(O)c2Cl)Oc2cc1ccc2O)c1ccc(O)c(c1)-c1c(O[C@H]2O[C@H](CO)[C@@H](O)[C@H](O)[C@@H]2O)cc(O)cc1[C@@H](C(=O)NCCCN(C)C)NC3=O,Potency,[1],inactive
same,Potency,[2],inactive
CC(=O)OCC(=O)[C@@]1(O)[C@H](C)C[C@H]2[C@@H]3C[C@H](F)C4=CC(=O)C=C[C@]4(C)[C@@]3(F)[C@@H](O)C[C@@]21C,Potency,[1],inactive
same,Potency,[2],inactive
